# Screens as filed in PubChem BioAssay.
# Compounds with a hit are over-represented: about 3.1% of the library has one in this group of screens.
# GLS inh = blocks human kidney-isoform glutaminase activity. O94925. GLS enzymatic activity, qHTS titration. Potency, µM (doses to about 45.5 µM), for inactives: top-dose activity change, negative = inhibition, most hits filed as inhibitors. 0.21% of 410,000 active. AID 624170; also: potency is read from the fitted curve at half-maximal effect
#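 Assay buffer: 45 mM KH2PO4 pH 8.2, 0.02% Tween-20. hKGA acts on L-glutamine (1 mM solution added); product glutamate is reported by an oxidase/peroxidase Amplex Red coupling, with fluorescence taken at baseline and 30 min.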
# PLK1 PBD inh = inhibitors of human PLK1 polo-box domain binding; Plk1 PBD binding of FITC phosphopeptide, fluorescence polarization; Potency, µM, without a hit: max response, negative = inhibition, most hits filed as inhibitors; 2.8% of 360,000 active; P53350; also: potency is read from the fitted curve at half-maximal effect; series mostly up to about 57 µM; nearly all actives have a fitted effect of over 65% in size
# VDR inhibitor = vitamin D3 receptor (human) inhibition; VDR-SRC2-3 peptide fluorescence polarization, 2 h; P11473; AID 504847; 0.93% of 400,000 active; Potency, µM, for the others: max response, negative = inhibition, usual class: inhibitors; also: potency is read from the fitted curve at half-maximal effect
#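 Fluorescence polarization assay of small-molecule disruption of VDR binding to coregulator peptide SRC2-3. Compounds and controls pin-transferred, then read after 2 h incubation at ambient room temperature.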
# GCN5L2 inh = blocks human GCN5L2 histone acetyltransferase. Q92830. GCN5L2 HAT assay, ThioGlo1 CoA-SH fluorescence. Potency, µM (series often up to 58.9 µM), for inactives: top-dose activity change, negative = inhibition, most hits filed as inhibitors. 0.21% of 390,000 active; also: potency is read from the fitted curve at half-maximal effect
#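 GCN5L2 (20 nM) in 50mM HEPES pH 7.5, 0.1mM EDTA, 0.01% Tween-20 preincubated 15 min with compounds at room temperature. Reaction started with H3(1-25) 75uM, acetyl-CoA 70uM, ThioGlo1 50uM; CoA-thiol fluorescence (Ex340/Em540) read at 0 and 20 min.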
# PI4K2A block = inhibitors of human PI4K2A. purified PI4K2A, ADP-Glo luminescence, 1 h; active compounds read low. activity change, negative = inhibition, % at 76.9 µM. 0.13% of 420,000 active; in the data active = activity change below about -50%; inconclusive = mostly about -30% to -49%;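 also: -100% = wells without enzyme as full effect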
# Target sequence (Q9BTU6 whole entry, looked up): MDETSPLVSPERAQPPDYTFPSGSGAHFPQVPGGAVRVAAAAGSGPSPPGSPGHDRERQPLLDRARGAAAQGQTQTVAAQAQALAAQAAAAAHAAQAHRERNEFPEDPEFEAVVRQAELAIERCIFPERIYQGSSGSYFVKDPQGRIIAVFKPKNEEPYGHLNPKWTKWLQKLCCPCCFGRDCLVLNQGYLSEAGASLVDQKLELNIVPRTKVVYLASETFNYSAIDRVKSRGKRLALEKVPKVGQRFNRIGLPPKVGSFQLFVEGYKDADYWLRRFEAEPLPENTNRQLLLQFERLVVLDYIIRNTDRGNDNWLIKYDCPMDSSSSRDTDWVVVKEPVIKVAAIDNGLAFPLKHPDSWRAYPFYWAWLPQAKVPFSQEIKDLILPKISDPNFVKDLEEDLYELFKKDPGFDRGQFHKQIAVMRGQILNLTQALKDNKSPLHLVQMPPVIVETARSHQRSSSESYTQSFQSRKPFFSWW
#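 In this quantitative HTS, ADP production by PI4K2A was quantified luminescently after 1 h at ambient temperature; 100 microM adenosine served as plate-quality control.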
# * marks the source's active call; other numbers are inactive results; ? = inconclusive; nt = not tested or not shown. Unless noted, calls follow the shape of the dose curve; as a rule, active = well fitted curve in the direction sought with a large enough effect; inconclusive = small, poorly fitted or top-dose-only effect, or another doubt; inactive = no such curve, though single readings can be large; an effect the other way counts as inactive or inconclusive. Unless noted, % is scaled to controls: 0 for no effect and ±100 for the full control effect.
SMILES,GLS inh,PLK1 PBD inh,VDR inhibitor,GCN5L2 inh,PI4K2A block
Cc1ccnc(NC(=O)c2ccccc2[N+](=O)[O-])c1,-5%,9.5µM*,6%,-10%,-1
C#CCN1C(C(=O)OC)CN(CCCCCC)CCS1(=O)=O (stereo unspecified),nt,nt,nt,nt,4
c1ccc2c(c1)N=C(N1CCN(Cc3ccc4c(c3)OCO4)CC1)c1ccccc1S2,nt,nt,nt,nt,4
COc1ccc(-c2cc(C(=O)O)[nH]n2)cc1OC,15%,-18%,-24%,1%,-73*
Cc1ccc(C)n1-c1ccc(N(C)C)cc1,13µM*,-22%,?,-3%,-13
COc1ccc(S[C@]2(C(=O)N3CCOCC3)CC(=O)N(c3ccccc3)[C@@H]2c2ccc(OC)cc2)cc1,nt,nt,nt,nt,-4
CC(=O)N1c2ccc(S(=O)(=O)N3CCC(C(=O)NCc4ccc(Cl)cc4)CC3)cc2CC1C (stereo unspecified),1%,7.5µM*,25µM*,-1%,3
Cc1onc(-c2ccccc2Cl)c1C(=O)NCc1ccco1,10µM*,-18%,-14%,-11%,?
CCCCC[C@@H]1C=C(C(=O)O)[C@H](c2ccc(CC)cc2)N1S(=O)(=O)c1ccc(C)cc1,7%,27µM*,-6%,-15%,1
COc1ccc(-c2cc(C(=O)N(C3CCCCC3)C3CCCCC3)no2)cc1,nt,nt,nt,nt,2
COC(=O)[C@]12C[C@H](CC(=O)NCC3CCCCC3)C(=O)N(Cc3ccc(Cl)cc3Cl)C1=C[C@H](C(C)(C)C)O[C@@H]2C,nt,nt,nt,nt,-2
O=C(O)C1CN(c2ncccc2[N+](=O)[O-])C1,?,13µM*,?,-6%,1
O=C(O)c1cccc(-n2cccc2/C=C2/NC(=O)N(c3ccc(Cl)cc3)C2=O)c1,-4%,4.7µM*,5%,8.9µM*,?
CCCCCC(=O)NC1CCCCN(Cc2cccc(Cl)c2)C1=O (stereo unspecified),nt,nt,nt,nt,0
O=C(C=Cc1cccs1)c1ccc(Cl)s1,-16%,-12%,40µM*,nt,10
COC(=O)c1c(-c2cccnc2)csc1NC(=O)c1ccc2c(c1)OCO2,-24%,-29%,89µM*,-5%,-4
CCC(C)(C)C1CCc2c(sc(NC(=O)c3ccccc3C(=O)O)c2C#N)C1 (stereo unspecified),-2%,27µM*,-25%,?,1
Cc1cccc(NC(=O)CCS(=O)(=O)c2ccc3c(c2)NC(=O)CS3)n1,6%,30µM*,?,-5%,0
C[N+](C)(C)CCC(=O)c1cccc2ccccc12,nt,nt,2µM*,?,nt
COc1ccc2cc1Oc1cc3c(cc1OC)CC[N+](C)(C)C3Cc1ccc(cc1)Oc1c(OC)c(OC)cc3c1C(C2)[N+](C)(C)CC3 (stereo unspecified),-2%,nt,-1%,20µM*,nt
CCOc1ccc(CC(=O)Nc2nnc3n2CCS3)cc1,-15%,nt,-2%,0%,2
COc1ccc(NCC(=O)N/N=C2\CCc3ccccc32)cc1,20%,-3%,-14%,-1%,0
CC1=C(C(N)=O)C(c2cccs2)NC(=O)N1 (stereo unspecified),-1%,3%,15%,-6%,4
CN(NS(=O)(=O)c1ccc([N+](=O)[O-])cc1)c1ccccc1,32%,3µM*,nt,nt,-1
Cc1ccc2nc(Cl)c(C3CC(c4ccco4)=NN3C(=O)CCCC(=O)O)cc2c1 (stereo unspecified),-4%,-28%,24%,2%,-21
SMILES,GLS inh,PLK1 PBD inh,VDR inhibitor,GCN5L2 inh,PI4K2A block
CC(=O)N1CCN(C(=S)Nc2ccc(SC(F)F)cc2)CC1,0%,21µM*,-6%,2%,4
CCOc1ccc(N2CC(C(=O)OCC(=O)c3ccc(OC)cc3)CC2=O)cc1 (stereo unspecified),-5%,30µM*,?,-5%,0
COc1ccc(C(=O)N/N=C(/C)c2ccc(N3CCCCC3)cc2)cc1,?,30µM*,?,-9%,5
Cc1cc(O)c(C=O)c(O)c1C(=O)O,nt,nt,9%,3%,nt
CCCc1cc(=O)[nH]c(SCC(=O)N2CCCc3ccccc32)n1,-22%,21µM*,-14%,7%,-1
Cc1noc(C)c1-c1ccc2ncnc(NCCN3CCOCC3)c2c1,nt,nt,-18%,-9%,nt
O=C(C1CCCO1)N1CCN(Cc2c(O)ccc3ccccc23)CC1 (stereo unspecified),31%,12µM*,50µM*,-5%,8
COc1ccc(Cn2cc(COC(=O)NCCc3c[nH]c4ccccc34)nn2)cc1,nt,nt,nt,nt,-1
O=C(NC1CC1c1ccccc1)N1CCC(c2nc3ccc(Cl)cc3[nH]2)CC1 (stereo unspecified),nt,nt,nt,nt,2
Cc1ccc(NC(=S)c2nc3ccccc3s2)cc1,9%,-15%,4%,0%,-82*
C=C(C)C(=O)N1CC2(CC(c3cccc(NC(=O)/C=C\C=C/C)c3)=NO2)C[C@H]1C(N)=O (stereo partly specified),3%,24µM*,89µM*,0%,?
COc1ccc(/C(C)=N/N=C2/NC(=O)CC(C(=O)O)S2)cc1 (stereo unspecified),?,12µM*,?,-23%,-11
COc1ccc(CC(=O)OCn2nnc3ccccc3c2=O)cc1,1%,-8%,-12%,3%,-57*
COc1ccc(OC)c(N/C=C/C(=O)c2ccccc2)c1,24%,-8%,-12%,-17%,-52*
Cc1cc(C)c(OCCCCn2cnc3ccccc3c2=O)c(C)c1,2%,0%,-2%,2%,2
CCn1c(SCC(=O)Nc2ccccc2-c2ccccc2)nnc1-c1ccc(Cl)cc1,nt,nt,nt,nt,-2
CCOc1ccccc1N(C)C(=O)C1CCCN(c2ncnc3onc(-c4ccc(F)cc4)c23)C1 (stereo unspecified),2%,nt,-9%,16%,-2
Cc1ccc(S(=O)(=O)N2[C@@H](c3ccc(Cl)cc3)C(C(=O)O)=CC[C@H]2c2ccc(C(C)C)cc2)cc1,47%,19µM*,-4%,?,2
CCN(CC)C(=O)C1CN2CCc3cc(OC)c(OC)cc3C2CC1OC(C)=O (stereo unspecified),nt,nt,nt,nt,-3
Cc1sc2nc[nH]c(=O)c2c1-c1ccc(F)cc1,2%,-15%,-13%,?,-5
C=CC1=C(C)C2=NC1=CC1=NC(=CC3=NC(=CC4=NC(=C2)C(C)=C4CCC(=O)O)C(CCC(=O)O)=C3C)C(C=C)=C1C.[Zn],nt,nt,?,-14%,nt
N#Cc1c(/N=C/C=C/c2ccccc2)sc2c1CCCC2,?,9.5µM*,?,38%,-4
